According to the antibiotic and cytotoxicity screens of Wong et al. (2023):
The whole screen tested about 39,000 compounds, of which about 3,300 (8.5%) were called active. The full list was thinned out, with actives kept by preference.

Each compound was assayed on HepG2 (assay: cytotoxicity call (relative viability < 0.9)). Settings: 10 µM.
In the case of `C[C@@H]1CCCCO[C@@H](CN(C)S(=O)(=O)c2cccs2)[C@@H](C)CN([C@@H](C)CO)C(=O)c2cc(NC(=O)C3CCCCC3)ccc2O1`, the cytotoxicity call is reported as “inactive”. With `CNCc1cnc(NC)nc1` the cytotoxicity call was “inactive”. For `C[C@H]1CN([C@@H](C)CO)C(=O)Cc2cc(NS(=O)(=O)c3cccs3)ccc2O[C@@H]1CN(C)Cc1ccc(Oc2ccccc2)cc1`, the cytotoxicity call was “inactive”. With `Cc1ccc(S(=O)(=O)Nc2ccc3c(c2)CC(=O)N([C@H](C)CO)C[C@@H](C)[C@@H](CN(C)Cc2ccc(-c4ccccc4)cc2)O3)cc1` the cytotoxicity call was “active”. In the case of `Cc1ccccc1S(=O)(=O)N1C[C@H](O)COC[C@H]2O[C@H](CC(=O)N3CCC(Cc4ccccc4)CC3)CC[C@@H]21`, the cytotoxicity call is reported as “active”. For `C#CCN(O[C@@H](/C=C/[C@@H](O)CCn1cc(-c2cccc(/C=C/C(=O)NO)c2)nn1)C1CC1)[C@@H](Cc1ccccc1)C(=O)OC`, the cytotoxicity call was “inactive”. `CC(C)NC(=O)N(C)C[C@@H]1Oc2ccc(NC(=O)CCC(F)(F)F)cc2CC(=O)N([C@@H](C)CO)C[C@H]1C` was tested, and the cytotoxicity call was “inactive”. In the case of `COCCNC(=O)C[C@@H]1CC[C@@H]2[C@H](COc3ccc(NC(=O)Nc4cccc(F)c4)cc3C(=O)N2C)O1`, the cytotoxicity call is reported as “inactive”. In the case of `C[C@H]1CN([C@@H](C)CO)C(=O)c2cc(C3=CCCCC3)cnc2O[C@@H]1CN(C)C(=O)CN1CCOCC1`, the cytotoxicity call is reported as “inactive”. In the case of `C[C@H](CO)N1C[C@H](C)[C@H](CN(C)C(=O)Nc2ccc(C(F)(F)F)cc2)OCCCC[C@H](C)Oc2ccc(NS(=O)(=O)c3ccc(Cl)cc3)cc2C1=O`, the cytotoxicity call is reported as “active”. `CCN(CC)Cc1ccc(Nc2ccnc3cc(Cl)ccc23)cc1O.Cl.Cl` was tested, and the cytotoxicity call was “active”. With `O=c1cc(Cl)[nH]c(=O)[nH]1` the cytotoxicity call was “inactive”. `Cc1noc(C)c1S(=O)(=O)N(C)C[C@@H]1Oc2ccc(NC(=O)CCCN(C)C)cc2CC(=O)N([C@@H](C)CO)C[C@H]1C` was tested, and the cytotoxicity call was “inactive”. For `CS(=O)(=O)N1C[C@H]2CN(C(=O)c3cnccn3)C[C@@H]2C1`, the cytotoxicity call was “inactive”. `CCC(=O)C12CC3CC(CC(C3)C1)C2` was tested, and the cytotoxicity call was “inactive”. In the case of `C[C@H](CO)N1C[C@H](C)[C@@H](CN(C)S(=O)(=O)c2cccs2)OCCCC[C@H](C)Oc2ccc(NS(=O)(=O)c3cn(C)cn3)cc2C1=O`, the cytotoxicity call is reported as “inactive”. For `C[C@H](CO)N1C[C@H](C)[C@H](CN(C)C(=O)Nc2ccc(C(F)(F)F)cc2)Oc2c(NC(=O)Nc3ccc(F)cc3)cccc2C1=O`, the cytotoxicity call was “inactive”. `Br.Cc1ccc(Sc2ccccc2N2CCNCC2)c(C)c1` was tested, and the cytotoxicity call was “active”. For `CCCNC(=O)N(C)C[C@@H]1Oc2cc(-c3ccccc3F)ccc2S(=O)(=O)N([C@@H](C)CO)C[C@@H]1C`, the cytotoxicity call was “inactive”. In the case of `COCC#Cc1ccc2c(c1)O[C@H](CN(C)C(=O)COC)[C@H](C)CN([C@@H](C)CO)S2(=O)=O`, the cytotoxicity call is reported as “inactive”. `C[C@@H]1CN([C@@H](C)CO)C(=O)c2cc(NC(=O)NC3CCCCC3)ccc2O[C@@H](C)CCCCO[C@H]1CN(C)C(=O)c1ccccc1` was tested, and the cytotoxicity call was “inactive”. For `C[C@@H]1CCCCO[C@@H](CN(C)Cc2ccc3c(c2)OCO3)[C@@H](C)CN([C@H](C)CO)C(=O)c2cc(NC(=O)Nc3cccc4ccccc34)ccc2O1`, the cytotoxicity call was “inactive”. In the case of `COc1cccc([C@@H](N)c2ccccc2)c1`, the cytotoxicity call is reported as “inactive”. In the case of `COc1ccc2c3c(n(c2c1)C)[C@H](CO)N(Cc1ccccc1)C[C@]13CCN(CC1)C(=O)Nc1cccc(c1)F`, the cytotoxicity call is reported as “inactive”. For `C[C@H](CO)N1C[C@H](C)[C@@H](CN(C)S(=O)(=O)c2ccc(-n3cccn3)cc2)OCc2cn(nn2)CCCC1=O`, the cytotoxicity call was “inactive”. With `CCOC(=O)N(C)C[C@H]1OCc2cn(nn2)CCCC(=O)N([C@@H](C)CO)C[C@H]1C` the cytotoxicity call was “inactive”. With `C[C@H]1CCCCO[C@@H](CN(C)C(=O)NC2CCCCC2)[C@@H](C)CN([C@@H](C)CO)C(=O)c2cc(NS(=O)(=O)c3cccs3)ccc2O1` the cytotoxicity call was “inactive”. In the case of `Cc1ccc(S(=O)(=O)N(C)C[C@@H]2OCCCC[C@H](C)Oc3ccc(NC(=O)Nc4ccccc4)cc3C(=O)N([C@@H](C)CO)C[C@H]2C)cc1`, the cytotoxicity call is reported as “inactive”. `COc1ccc(S(=O)(=O)Nc2ccc3c(c2)C(=O)N([C@@H](C)CO)C[C@@H](C)[C@@H](CN(C)S(=O)(=O)c2ccc(Cl)cc2)OCCCC[C@@H](C)O3)cc1` was tested, and the cytotoxicity call was “inactive”. For `C[C@@H]1CN([C@@H](C)CO)C(=O)c2cccc(NC(=O)c3nc4ccccc4s3)c2O[C@@H]1CN(C)C(=O)Nc1ccc(F)cc1`, the cytotoxicity call was “active”. In the case of `CCCC#Cc1ccc2c(c1)O[C@H](CN(C)S(=O)(=O)c1cccc(F)c1)[C@@H](C)CN([C@H](C)CO)S2(=O)=O`, the cytotoxicity call is reported as “inactive”. With `Cc1noc(C)c1S(=O)(=O)N(C)C[C@H]1OCCCC[C@@H](C)Oc2ccc(NC(=O)Nc3ccc(C(F)(F)F)cc3)cc2C(=O)N([C@H](C)CO)C[C@@H]1C` the cytotoxicity call was “active”. In the case of `CC(C)[Si](C#C[Si](C(C)C)(C(C)C)C(C)C)(O[C@H](C)c1cn(Cc2cccc(Cl)c2)nn1)C(C)C`, the cytotoxicity call is reported as “inactive”. For `CCN1CCN(C2=C(NS(=O)(=O)c3ccc(Br)cc3)C(=O)c3ccccc3C2=O)CC1`, the cytotoxicity call was “active”. In the case of `C=CC[C@@H](CC(=O)N(CCO)Cc1ccccc1)C(=O)N[C@@H](COC(=O)[C@@H](CC=C)CC(=O)OC(C)(C)C)Cc1c[nH]c2ccccc12`, the cytotoxicity call is reported as “inactive”. For `O=C(C[C@@H]1C=C[C@H](NS(=O)(=O)c2ccc(F)cc2)[C@@H](CO)O1)N1CCC(Cc2ccccc2)CC1`, the cytotoxicity call was “inactive”. In the case of `C[C@@H]1CCCCO[C@@H](CN(C)S(=O)(=O)c2ccc(Cl)cc2)[C@H](C)CN([C@H](C)CO)C(=O)c2cc(NS(=O)(=O)c3ccc(Cl)cc3)ccc2O1`, the cytotoxicity call is reported as “active”. In the case of `C[C@H](CO)N1C[C@H](C)[C@H](CN(C)Cc2ccc(-c3ccccc3)cc2)Oc2ccc(NC(=O)NC3CCCCC3)cc2C1=O`, the cytotoxicity call is reported as “inactive”. `C[C@@H]1CCCCO[C@H](CN(C)C(=O)Nc2ccc3c(c2)OCO3)[C@H](C)CN([C@@H](C)CO)C(=O)c2cc(NC(=O)c3ccncc3)ccc2O1` was tested, and the cytotoxicity call was “inactive”. `C[C@@H]1CN([C@H](C)CO)C(=O)c2cccc(NC(=O)C3CC3)c2O[C@@H]1CN(C)S(=O)(=O)c1cccs1` was tested, and the cytotoxicity call was “inactive”. `CCN(CC)c1ccc(N2CC=C[C@@]34O[C@@H]5/C=C\CCCOC(=O)[C@@H]5[C@H]3C(=O)N([C@@H](C)CO)[C@@H]4C2=O)cc1` was tested, and the cytotoxicity call was “inactive”. With `C[C@H]1CCCCO[C@H](CN(C)Cc2ccc(C(=O)Nc3ccccc3N)cc2)[C@@H](C)CN([C@@H](C)CO)C(=O)c2cc(N(C)C)ccc2O1` the cytotoxicity call was “inactive”. For `C[C@@H]1CN([C@H](C)CO)C(=O)c2cc(NS(=O)(=O)c3ccccc3)ccc2O[C@H]1CN(C)S(C)(=O)=O`, the cytotoxicity call was “active”. `CO[C@H]1CN(C)C(=O)c2ccc(NC(=O)c3ccc(F)cc3)cc2OC[C@H](C)N(C(=O)CN(C)C)C[C@@H]1C` was tested, and the cytotoxicity call was “inactive”. In the case of `Cc1ccc(S(=O)(=O)N(C)C[C@@H]2OCCCC[C@@H](C)Oc3ccc(NC(=O)C4CCCCC4)cc3C(=O)N([C@H](C)CO)C[C@H]2C)cc1`, the cytotoxicity call is reported as “inactive”. With `C[C@@H]1CN([C@H](C)CO)C(=O)c2cccc(NS(=O)(=O)c3ccccc3)c2O[C@@H]1CN(C)S(=O)(=O)c1cccs1` the cytotoxicity call was “inactive”. `CCOC(=O)c1cccc(N)c1.CS(=O)(=O)O` was tested, and the cytotoxicity call was “inactive”. For `C[C@@H]1CN([C@H](C)CO)C(=O)c2cc(NC(=O)Nc3ccc4c(c3)OCO4)ccc2O[C@@H](C)CCCCO[C@@H]1CN(C)CC1CCCCC1`, the cytotoxicity call was “inactive”. In the case of `COCC(=O)N1CC[C@]2(CC1)CN([C@@H](CO)c1c2c2ccc(cc2n1C)OC)C(=O)Cc1ccccc1`, the cytotoxicity call is reported as “inactive”. For `C[C@H](CO)N1C[C@H](C)[C@H](CN(C)Cc2ccc(Cl)c(Cl)c2)Oc2ccc(NC(=O)CCC(F)(F)F)cc2CC1=O`, the cytotoxicity call was “inactive”. With `C[C@H](CO)N1C[C@H](C)[C@H](CN(C)S(=O)(=O)c2cccs2)Oc2ccc(NS(=O)(=O)c3ccccc3)cc2CC1=O` the cytotoxicity call was “inactive”. For `COc1cc([C@H]2OC[C@](O)(Cc3ccc(O[C@@H]4O[C@H](CO)[C@@H](O)[C@H](O)[C@H]4O)c(OC)c3)[C@@H]2CO)ccc1O`, the cytotoxicity call was “inactive”. `C[C@@H]1CCCCO[C@@H](CN(C)Cc2ccc3c(c2)OCO3)[C@H](C)CN([C@H](C)CO)C(=O)c2cc(NC(=O)NC3CCCCC3)ccc2O1` was tested, and the cytotoxicity call was “inactive”. In the case of `O=C(C[C@@H]1CC[C@H]2[C@@H](COC[C@H](O)CN2C(=O)Nc2cccc(F)c2)O1)NCCCN1CCOCC1`, the cytotoxicity call is reported as “inactive”. `C[C@H]1CN([C@@H](C)CO)C(=O)c2cccc(NC(=O)C3CCCCC3)c2O[C@@H]1CN(C)Cc1ccc(Oc2ccccc2)cc1` was tested, and the cytotoxicity call was “inactive”. With `COc1ccc(CN(C)C[C@H]2OCCCC[C@@H](C)Oc3ccc(NS(=O)(=O)c4ccc(OC)cc4)cc3C(=O)N([C@@H](C)CO)C[C@@H]2C)cc1` the cytotoxicity call was “inactive”. With `C[C@@H]1CN([C@@H](C)CO)C(=O)c2cc(NC(=O)C3CCCCC3)ccc2O[C@@H](C)CCCCO[C@@H]1CN(C)Cc1ccncc1` the cytotoxicity call was “inactive”. In the case of `C[C@@H]1CN([C@H](C)CO)C(=O)CCCn2cc(nn2)CO[C@H]1CN(C)S(=O)(=O)c1ccc2ccccc2c1`, the cytotoxicity call is reported as “inactive”. In the case of `COc1ccc(S(=O)(=O)Nc2ccc3c(c2)C(=O)N([C@@H](C)CO)C[C@@H](C)[C@H](CN(C)S(=O)(=O)c2ccc(OC)cc2)O3)cc1`, the cytotoxicity call is reported as “inactive”. With `C[C@@H]1CCCCO[C@H](CN(C)Cc2ccc(C(=O)O)cc2)[C@H](C)CN([C@@H](C)CO)C(=O)c2cc(NC(=O)NC3CCCCC3)ccc2O1` the cytotoxicity call was “inactive”. `COc1ccc(CN(C)C[C@H]2Oc3ccc(NC(=O)CCCCCC(=O)Nc4ccccc4N)cc3CC(=O)N([C@H](C)CO)C[C@H]2C)cc1` was tested, and the cytotoxicity call was “inactive”. For `COc1ccc2c3c([nH]c2c1)[C@@H](CO)N(C[C@]13CCN(CC1)Cc1ccccc1)S(=O)(=O)c1cn(cn1)C`, the cytotoxicity call was “inactive”. With `Cc1ccc(S[C@]2(C(=O)NCC(F)(F)F)CC(=O)N(Cc3ccccc3)[C@@H]2c2ccc(CO)cc2I)cc1` the cytotoxicity call was “inactive”. In the case of `C[N+]1(C)C[C@@H](O)C[C@H]1C(=O)O`, the cytotoxicity call is reported as “inactive”. In the case of `COc1ccc(-c2cnc3c(c2)C(=O)N([C@H](C)CO)C[C@@H](C)[C@@H](CN(C)C(=O)Cc2ccccn2)O3)cc1`, the cytotoxicity call is reported as “inactive”.
